Active and inactive are the calls of the source. The calls were made as follows: active = hit-call score of the fitted dose curve at least 0.9, where 1 is the maximum; inactive = score below 0.9.
Legend:
Conditions in all cases: mRNA level, 48 h; actives raise or lower the signal
[1] = read-out: Heat shock 70 kDa protein 1 (HSPA1A), gene 3303; assay: LTEA_HepaRG_HSPA1A: Life Technologies and Expression Analysis (LTEA) Assay for Heat shock 70 kDa protein 1 (HSPA1A) using HepaRG (AID 2283502)
In short: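 Cells were plated and cultured for 48 h, then switched to serum-free induction medium. Chemicals were added at eight half-log concentrations up to 100 uM for 48 h. RNA was then isolated and HSPA1A measured by qRT-PCR with bidirectional curve fitting against DMSO.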

[2] = read-out: Hypoxia-inducible factor 1-alpha (Homo sapiens) (UniProt Q16665); assay: LTEA_HepaRG_HIF1A: Life Technologies and Expression Analysis (LTEA) Assay for Hypoxia-inducible factor 1 (HIF1A) Trancription factor using HepaRG (AID 2283503)
In short: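 HIF1A transcript level read by qRT-PCR (ACTB, GAPDH, POLR2A normalization) after 48 h chemical exposure of HepaRG cultures. Eight half-log concentrations, top 100 uM, 0.5% DMSO vehicle, duplicates; bidirectional curve fit against DMSO baseline.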

[3] = read-out: 3-Hydroxy-3-Methylglutaryl-CoA Synthase 2 (HMGCS2), HMGCS2 (gene 3158); assay: LTEA_HepaRG_HMGCS2: Life Technologies and Expression Analysis (LTEA) Assay for 3-Hydroxy-3-Methylglutaryl-CoA Synthase 2 (HMGCS2) using HepaRG (AID 2283504)
In short: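 Differentiated human HepaRG cells were exposed in duplicate for 48 h in serum-free induction medium to eight concentrations (top 100 uM, half-log steps, 0.5% DMSO). HMGCS2 mRNA was quantified by TaqMan qRT-PCR, normalised to ACTB, GAPDH and POLR2A, then fitted bidirectionally against DMSO.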

HGF (gene 3082) = assay: LTEA_HepaRG_HGF: Life Technologies and Expression Analysis (LTEA) Assay for Hepatocyte Growth Facto (HGF) using HepaRG (AID 2283505)
In short: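 Differentiated human HepaRG cells in serum-free induction medium were exposed in duplicate for 48 h to eight concentrations (top 100 uM, half-log steps, 0.5% DMSO). HGF mRNA was quantified by qRT-PCR, normalized to ACTB, GAPDH and POLR2A.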

[4] = read-out: Insulin Like Growth Factor 1 (IGF1), IGF1 (gene 3479); assay: LTEA_HepaRG_IGF1: Life Technologies and Expression Analysis (LTEA) Assay for Insulin Like Growth Factor 1 (IGF1) using HepaRG (AID 2283506)
In short: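 Cells are thawed, plated and cultured 48 h, then exposed in duplicate to chemical (highest 100 uM, half-log steps, 0.5% DMSO) for another 48 h. Total RNA is analysed by Fluidigm qRT-PCR for IGF1 expression relative to vehicle.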

[5] = read-out: Insulin-like growth factor-binding protein 1 (IGFBP1), IGFBP1 (gene 3484); assay: LTEA_HepaRG_IGFBP1: Life Technologies and Expression Analysis (LTEA) Assay for Insulin-like growth factor-binding protein 1 (IGFBP1) using HepaRG (AID 2283508)
In short: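 Differentiated human HepaRG cells in serum-free induction medium were exposed in duplicate for 48 h to eight concentrations, top 100 uM with half-log dilutions, in 0.5% DMSO. Transcript levels came from qRT-PCR normalised to ACTB, GAPDH and POLR2A, fitted bidirectionally against DMSO.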

[6] = read-out: Interleukin 6 (IL6), IL6 (gene 3569); assay: LTEA_HepaRG_IL6: Life Technologies and Expression Analysis (LTEA) Assay for Interleukin 6 (IL6) using HepaRG (AID 2283509)
In short: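 qRT-PCR read-out of IL6 transcript, normalized to three housekeeping genes, after 48 h chemical exposure of HepaRG cells; 8-point half-log series, top 100 uM, 0.5% DMSO vehicle. Bidirectional curve fitting against DMSO baseline.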

[7] = read-out: Interleukin 6 Receptor (IL6R), IL6R (gene 3570); assay: LTEA_HepaRG_IL6R: Life Technologies and Expression Analysis (LTEA) Assay for Interleukin 6 Receptor (IL6R) using HepaRG (AID 2283510);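 as to AC50: TaqMan qRT-PCR signal normalized to ACTB GAPDH and POLR2A housekeeping genes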
In short: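 Cells were thawed, plated and cultured 48 h, then medium was changed to serum-free induction medium. Chemicals were added in duplicate (100 uM top, half-log steps, 0.5% DMSO) for 48 h. Lysates were analyzed by qRT-PCR for IL6R expression.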

[8] = read-out: Potassium channel subfamily K member 1 (KCNK1), KCNK1 (gene 3775); assay: LTEA_HepaRG_KCNK1: Life Technologies and Expression Analysis (LTEA) Assay for Potassium channel subfamily K member 1 (KCNK1) using HepaRG (AID 2283511)
In short: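 HepaRG, 48 h exposure, 8-pt half-log series top 100 uM, 0.5% DMSO vehicle, duplicates. Readout: KCNK1 transcript by qRT-PCR (Fluidigm array), housekeeping-normalized; bidirectional curve fit relative to DMSO baseline.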

[9] = read-out: Keratin 19 (KRT19), KRT19 (gene 3880); assay: LTEA_HepaRG_KRT19: Life Technologies and Expression Analysis (LTEA) Assay for Keratin 19 (KRT19) using HepaRG (AID 2283512)
In short: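 Differentiated human HepaRG cells, plated 48 h, were exposed in duplicate for 48 h in serum-free induction medium to eight half-log concentrations up to 100 uM in 0.5% DMSO. KRT19 mRNA was quantified by qRT-PCR, normalized to ACTB, GAPDH and POLR2A, and fitted bidirectionally versus DMSO.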

[10] = read-out: JUN Transcription Factor, JUN (gene 3725); assay: LTEA_HepaRG_JUN: Life Technologies and Expression Analysis (LTEA) Assay for JUN Transcription Factor using HepaRG (AID 2283513)
In short: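 Read-out is JUN transcript level by TaqMan qRT-PCR, normalized to ACTB, GAPDH and POLR2A, after 48 h chemical treatment of HepaRG cells. Concentration-response spanned eight half-log points up to 100 uM in 0.5% DMSO.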

[11] = read-out: Lipase C (LIPC), LIPC (gene 3990); assay: LTEA_HepaRG_LIPC: Life Technologies and Expression Analysis (LTEA) Assay for Lipase C (LIPC) using HepaRG (AID 2283514)
In short: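 HepaRG, 48 h exposure, 8-pt half-log series from 100 uM in 0.5% DMSO, duplicates. Readout: LIPC mRNA by Fluidigm qRT-PCR, housekeeping-normalized (ACTB/GAPDH/POLR2A). Gain or loss fitted bidirectionally against DMSO baseline.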

[12] = read-out: Lipoprotein lipase (LPL), LPL (gene 4023); assay: LTEA_HepaRG_LPL: Life Technologies and Expression Analysis (LTEA) Assay for Lipoprotein lipase (LPL) using HepaRG (AID 2283515)
In short: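 HepaRG, 48 h exposure, 8-pt half-log dilutions from 100 uM, 0.5% DMSO vehicle, duplicates; qRT-PCR (Fluidigm array) of LPL mRNA vs housekeeping genes; bidirectional curve fit relative to DMSO baseline.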

[13] = read-out: MicroRNA 122 (MIR122), gene 406906; assay: LTEA_HepaRG_MIR122: Life Technologies and Expression Analysis (LTEA) Assay for MicroRNA 122 (MIR122) using HepaRG (AID 2283516); also: the transcript read is the microRNA miR-122
In short: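 Human liver HepaRG cultures receive test chemicals for 48 h at eight half-log concentrations from 100 uM. Expression is quantified by qRT-PCR with ACTB/GAPDH/POLR2A normalization and fitted bidirectionally against 0.5% DMSO.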

[14] = read-out: matrix metalloproteinase-10 (MMP10), MMP10 (gene 4319); assay: LTEA_HepaRG_MMP10: Life Technologies and Expression Analysis (LTEA) Assay for matrix metalloproteinase-10 (MMP10) using HepaRG (AID 2283517)
In short: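 Transcript levels come from Fluidigm qRT-PCR normalized to three housekeeping genes, with curves fitted bidirectionally against 0.5% DMSO. Human HepaRG cells were dosed for 48 hours at concentrations up to 100 uM.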

MYC, MYC (gene 4609) = assay: LTEA_HepaRG_MYC: Life Technologies and Expression Analysis (LTEA) Assay for MYC using HepaRG (AID 2283518)
In short: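 Differentiated human HepaRG cells, plated 48 h then switched to serum-free induction medium, were exposed in duplicate for 48 h to 8-point half-log series up to 100 uM in 0.5% DMSO. MYC mRNA measured by qRT-PCR, normalized to ACTB/GAPDH/POLR2A.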

[15] = read-out: matrix metalloproteinase-3 (MMP3), MMP3 (gene 4314); assay: LTEA_HepaRG_MMP3: Life Technologies and Expression Analysis (LTEA) Assay for matrix metalloproteinase-3 (MMP3) using HepaRG (AID 2283519)
In short: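 qRT-PCR read-out of MMP3 mRNA (normalised to three housekeeping genes) in HepaRG liver cells after 48 h chemical exposure; 8-point half-log series, top 100 uM, 0.5% DMSO vehicle. Bidirectional curve fitting against DMSO baseline.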

[16] = read-out: Paternally Expressed 10 (PEG10), PEG10 (gene 23089); assay: LTEA_HepaRG_PEG10: Life Technologies and Expression Analysis (LTEA) Assay for Paternally Expressed 10 (PEG10) using HepaRG (AID 2283520);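 as to AC50: PEG10 transcript by qRT-PCR normalised to ACTB GAPDH and POLR2A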
In short: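 Human HepaRG cultures are dosed for 48 h across an eight-point half-log series starting at 100 uM, with 0.5% DMSO as vehicle and baseline. Gain or loss of PEG10 transcript is measured by qRT-PCR and fitted in both directions.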

[17] = read-out: Nuclear factor NF-kappa-B p105 subunit (Homo sapiens) (UniProt P19838); assay: LTEA_HepaRG_NFKB1: Life Technologies and Expression Analysis (LTEA) Assay for Nuclear Factor Kappa B Subunit 1 (NFKB1) using HepaRG (AID 2283521);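 also: TaqMan qRT-PCR transcript normalised to ACTB GAPDH and POLR2A housekeeping genes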
In short: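 HepaRG, 48 h exposure; 8-pt half-log series from 100 uM in 0.5% DMSO; duplicates. Readout: NFKB1 mRNA by qRT-PCR (Fluidigm arrays), housekeeping-normalized. Gain/loss fit vs DMSO baseline.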

[18] = read-out: Intercellular Adhesion Molecule 1 (ICAM1), ICAM1 (gene 3383); assay: LTEA_HepaRG_ICAM1: Life Technologies and Expression Analysis (LTEA) Assay for Intercellular Adhesion Molecule 1 (ICAM1) using HepaRG (AID 2283507)
In short: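 Differentiated HepaRG cells in serum-free induction medium were exposed in duplicate for 48 h to eight half-log concentrations up to 100 uM in 0.5% DMSO. Transcript levels were measured by qRT-PCR normalized to ACTB, GAPDH and POLR2A; bidirectional fits relative to DMSO.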

Measured: AC50

Chain of Hypoxia-inducible factor 1-alpha (Homo sapiens) (Q16665 whole entry, looked up): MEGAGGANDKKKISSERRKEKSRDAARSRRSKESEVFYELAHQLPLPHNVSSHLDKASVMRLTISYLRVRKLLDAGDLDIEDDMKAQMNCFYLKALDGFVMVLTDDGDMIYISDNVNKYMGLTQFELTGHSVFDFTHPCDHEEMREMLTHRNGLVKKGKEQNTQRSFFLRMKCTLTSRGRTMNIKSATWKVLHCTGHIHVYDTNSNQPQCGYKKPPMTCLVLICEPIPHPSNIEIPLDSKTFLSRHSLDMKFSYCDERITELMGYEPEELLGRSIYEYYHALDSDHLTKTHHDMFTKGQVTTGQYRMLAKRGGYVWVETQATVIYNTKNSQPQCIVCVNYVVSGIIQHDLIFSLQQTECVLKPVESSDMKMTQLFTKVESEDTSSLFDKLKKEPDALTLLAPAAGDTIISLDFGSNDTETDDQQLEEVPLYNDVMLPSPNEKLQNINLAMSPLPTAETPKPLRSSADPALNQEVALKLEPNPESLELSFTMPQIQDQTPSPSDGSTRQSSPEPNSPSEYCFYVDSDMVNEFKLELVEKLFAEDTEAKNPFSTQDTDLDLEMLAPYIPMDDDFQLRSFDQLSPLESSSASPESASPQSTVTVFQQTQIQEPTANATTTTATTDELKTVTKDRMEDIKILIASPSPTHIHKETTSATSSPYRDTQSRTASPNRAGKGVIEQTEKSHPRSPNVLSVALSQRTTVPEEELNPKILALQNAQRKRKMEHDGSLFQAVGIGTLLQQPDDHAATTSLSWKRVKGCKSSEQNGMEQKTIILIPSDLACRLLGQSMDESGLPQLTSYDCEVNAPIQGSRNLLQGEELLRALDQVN
Chain of Nuclear factor NF-kappa-B p105 subunit (Homo sapiens) (P19838 whole entry, looked up): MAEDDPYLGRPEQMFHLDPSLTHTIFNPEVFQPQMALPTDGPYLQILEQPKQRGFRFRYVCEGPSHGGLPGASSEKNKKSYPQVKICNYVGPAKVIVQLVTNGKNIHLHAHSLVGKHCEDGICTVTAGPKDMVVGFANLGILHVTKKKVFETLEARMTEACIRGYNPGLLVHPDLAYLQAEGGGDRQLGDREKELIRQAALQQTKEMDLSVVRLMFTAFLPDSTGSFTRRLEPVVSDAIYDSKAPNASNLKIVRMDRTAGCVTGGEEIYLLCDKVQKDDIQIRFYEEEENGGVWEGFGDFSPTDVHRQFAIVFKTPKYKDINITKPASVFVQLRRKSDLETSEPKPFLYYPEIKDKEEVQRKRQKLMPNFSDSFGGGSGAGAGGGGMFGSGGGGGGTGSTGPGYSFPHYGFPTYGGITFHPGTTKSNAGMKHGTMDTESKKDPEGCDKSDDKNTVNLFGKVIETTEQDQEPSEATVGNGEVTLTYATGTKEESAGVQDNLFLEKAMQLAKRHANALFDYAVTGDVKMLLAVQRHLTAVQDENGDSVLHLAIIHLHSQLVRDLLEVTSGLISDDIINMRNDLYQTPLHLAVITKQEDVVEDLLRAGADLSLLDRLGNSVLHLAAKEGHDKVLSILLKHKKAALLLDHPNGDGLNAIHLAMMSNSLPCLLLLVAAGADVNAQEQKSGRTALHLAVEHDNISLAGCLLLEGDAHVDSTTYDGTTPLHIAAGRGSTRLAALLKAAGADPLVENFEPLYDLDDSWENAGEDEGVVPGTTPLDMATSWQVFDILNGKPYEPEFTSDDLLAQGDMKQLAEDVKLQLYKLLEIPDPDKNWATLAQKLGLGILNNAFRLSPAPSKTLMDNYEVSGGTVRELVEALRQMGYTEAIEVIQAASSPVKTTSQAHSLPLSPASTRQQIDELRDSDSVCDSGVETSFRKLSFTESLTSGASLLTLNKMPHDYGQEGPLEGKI

O=c1ccc2ccccc2o1
inactive: [1] | [2] | [3] | HGF (gene 3082) | [4] | [5] | [6] | [7] | [8] | [9] | [10] | [11] | [12] | [13] | [14] | MYC, MYC (gene 4609) | [15] | [16] | [17]

NCc1cccc(C2CCN(C(=O)c3ccc(C#Cc4ccccc4F)o3)CC2)c1
active: [3] 93.8 µM | HGF (gene 3082) 79.5 µM | [7] 82.5 µM | [9] 9.92 µM | [11] 76.6 µM | [13] 97.8 µM | [16] 24.7 µM
inactive: [1] | [2] | [4] | [6] | [8] | [10] | [12] | [14] | MYC, MYC (gene 4609) | [15] | [17]

CCCCCCCCCC(=O)O
inactive: [1] | [2] | [3] | HGF (gene 3082) | [4] | [5] | [6] | [7] | [8] | [9] | [10] | [11] | [12] | [13] | [14] | MYC, MYC (gene 4609) | [15] | [16] | [17]

C[C@]12CC[C@@H]3c4ccc(O)cc4CC[C@H]3[C@@H]1CC[C@H]2O
inactive: HGF (gene 3082) | [5] | [6] | [7] | [8] | [9] | [10] | [12] | [13] | [14] | MYC, MYC (gene 4609) | [15]
active: [1] 12.5 µM | [3] 82.2 µM | [4] 50 µM | [11] 81.9 µM | [16] 50 µM

Oc1ccccc1
inactive: [1] | [2] | [3] | HGF (gene 3082) | [4] | [6] | [7] | [8] | [9] | [10] | [11] | [12] | [13] | [14] | MYC, MYC (gene 4609) | [15] | [16]

C[C@]12CC[C@@H]3c4ccc(O)cc4CC[C@H]3[C@@H]1CCC2=O
inactive: [2] | HGF (gene 3082) | [5] | [6] | [7] | [8] | [9] | [10] | [12] | [13] | [14] | MYC, MYC (gene 4609) | [15] | [16] | [17]
active: [1] 33.2 µM | [3] 72.7 µM | [4] 50 µM

CO[C@H]1/C=C/O[C@@]2(C)Oc3c(C)c(O)c4c(O)c(c(/C=N/N5CCN(C)CC5)c(O)c4c3C2=O)NC(=O)/C(C)=C\C=C\[C@H](C)[C@H](O)[C@@H](C)[C@@H](O)[C@@H](C)[C@H](OC(C)=O)[C@@H]1C
active: [4] 4.12 µM
inactive: [1] | [3] | HGF (gene 3082) | [18] | [6] | [7] | [8] | [9] | [10] | [11] | [12] | [13] | [14] | MYC, MYC (gene 4609) | [15] | [17]

O=C(O)c1ccccc1C(=O)OCc1ccccc1
inactive: [1] | [2] | [3] | HGF (gene 3082) | [4] | [6] | [7] | [8] | [9] | [10] | [11] | [12] | [13] | [14] | MYC, MYC (gene 4609) | [15] | [16] | [17]

Source: PubChem BioAssay (EPA / NIEHS)
